GAA850 FXN act – frataxin GAA850 promoter activation. HEK293 lucGAA850 FXN promoter luciferase reporter, 24 h; percent of 10 µM SAHA response. activation, % at 6 µM. actives 0.56% (n = 360,000);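 active means activation above the average of all compounds screened plus 3 SD, cutoff fixed separately per campaign, cut at about 7.5% in these data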;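 further: 0% = DMSO wells and 100% = 10 µM SAHA wells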
DAX1 inh – inhibitors of human orphan nuclear receptor DAX1 (NR0B1) | P51843 | HEK293 Gal4-DAX1 luciferase reporter, luminescence | inhibition, % at 6.75 µM | actives 0.99% (n = 340,000) | AID 504766;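 active means inhibition above the mean over all tested compounds plus 3 SD, cut at about 4.2% in these data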;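 further: 0% = DAX1-transfected cells with DMSO and 100% = empty-vector control cells with DMSO; inhibition shows as a rise in luminescence from relieved DAX1 repression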
HSF1 inh – HSF1 inhibition | NIH3T3-HGL HSE-luciferase, MG132-induced, luminescence 8 h; active compounds read low | activity change, negative = inhibition, % at 7.5 µM (by protocol) | actives 0.77% (n = 300,000) | AID 2098;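 active means more than half of replicate wells show activity change below -50%, luminescence cut by over half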;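 further: luciferase reports HSF-1 transcriptional activity via heat shock element; 0% = median of DMSO wells and -100% = zero luminescence signal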
AHR activator – human AHR activation; P35869; AHR-responsive luciferase reporter cells, luminescence; activation, % at 5 µM; actives 2.5% (n = 320,000); in the data active means activation above about 47%;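 further: 0% = vehicle wells and 100% = reference agonist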
HSF1 activator – increases HSF-1 driven luciferase reporter signal | actives 1.7% (n = 300,000) | NIH3T3-HGL HSF-1 luciferase reporter, MG132, 8 h; 100% = twice DMSO control signal | activation, % at 9 µM | AID 504408;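 active means mean replicate activation of at least 50% with a set share of replicates each reaching 50%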;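 further: 0% = median of the neutral control wells and 100% = twice that signal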
AHR act cf – human AHR activation, confirmation | shares compounds with AHR activator | activation, % at 9 µM | actives 87% (n = 2,300) | human cells, AHR-responsive luciferase reporter, luminescence; in the data active means activation above about 49%;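 further: HepG2 hepatoma cells carrying a DRE-driven firefly luciferase reporter; 0% = vehicle wells and 100% = reference agonist wells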
PXR counter – counter-screen for AHR activators: human PXR activators; shares compounds with AHR activator; cell-based PXR reporter, luciferase luminescence; activation, % at 11.6 µM; actives 88% (n = 2,300); in the data active means activation above about 11%;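 further: human hepatoma DPX-2 cells expressing full-length human PXR; 0% = DMSO and 100% = reference agonist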
Target sequence (O75469 whole entry, looked up): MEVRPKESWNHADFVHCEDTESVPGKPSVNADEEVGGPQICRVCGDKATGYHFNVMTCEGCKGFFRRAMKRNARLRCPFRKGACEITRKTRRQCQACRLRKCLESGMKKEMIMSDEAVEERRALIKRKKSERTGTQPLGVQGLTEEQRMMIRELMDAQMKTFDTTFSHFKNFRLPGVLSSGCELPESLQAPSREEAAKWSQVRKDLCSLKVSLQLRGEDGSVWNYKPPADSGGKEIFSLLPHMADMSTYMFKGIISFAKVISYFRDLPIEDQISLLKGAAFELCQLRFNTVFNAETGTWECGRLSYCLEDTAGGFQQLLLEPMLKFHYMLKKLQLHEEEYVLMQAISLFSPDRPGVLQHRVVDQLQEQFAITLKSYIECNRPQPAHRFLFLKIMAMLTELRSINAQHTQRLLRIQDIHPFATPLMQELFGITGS
The depositor's hits bear a star; ? = inconclusive; / = not tested or not shown. Hits are enriched below; roughly 5.4% of the tested compounds scored in any of these assays.

SMILES | GAA850 FXN act | DAX1 inh | HSF1 inh | AHR activator | HSF1 activator | AHR act cf | PXR counter
Cc1cc(C(F)(F)F)c2sc(N)nc2n1 | 1 | 2 | 2 | 14 | 12 | / | /
COc1ccc(Cl)cc1NC(=O)C(OC)c1ccccc1 (stereo unspecified) | -3 | 0 | -2 | 101* | 13 | 97* | 47*
CC(C(=O)O/N=C(\N)c1cccnc1)c1ccc([N+](=O)[O-])cc1 (stereo unspecified) | -2 | 3 | 14 | 5 | 22 | / | /
Cc1ccc(-c2[nH]c(-c3ccc(Cl)cc3)nc2SCC(=O)NCC2CCCO2)cc1 (stereo unspecified) | -1 | -1 | -5 | 108* | -19 | 84* | 86*
COc1cccc(C2Nc3ccc4ccccc4c3C3=C2C(=O)CCC3)c1O (stereo unspecified) | -2 | 0 | 10 | 9 | -13 | / | /
C(COC1CC2CC1C1C2CC2OC21)OC1CC2CC1C1C2CC2OC21 (stereo unspecified) | 0 | -1 | / | / | / | / | /
CCn1nc(C(=O)OCC(=O)Nc2nc(-c3ccc(OC)cc3)cs2)c2ccccc2c1=O | 3 | 3 | 40 | 3 | 77* | / | /
COc1ccc(-c2[nH]c(-c3ccccc3)nc2SCC(=O)NC2CCCC2)cc1 | -3 | -1 | 2 | 38 | -13 | / | /
O=C(N=Nc1c(O)[nH]c2ccccc12)c1ccc2c(c1)OCO2 | 4 | 0 | 7 | 95* | 35 | 65* | 21*
CCOc1ccc2[nH]c3c(NCCOC)ncnc3c2c1 | 2 | 2 | 6 | 85* | 16 | 116* | 39*
Cc1csc(SCC(=O)Nc2ccc(Cl)cn2)n1 | 2 | -1 | 0 | 98* | 2 | 98* | /
COc1cc(OC)c(OC)cc1CN1CCN(Cc2ccco2)CC1 | 0 | 1 | -8 | -2 | -2 | / | /
O=C1c2ccccc2C(=O)c2c1cccc2N(CCO)CCO | 0 | 0 | -2 | 131* | 8 | 14 | 8
CCOc1ccc(NC(=O)c2csc3c2CCCC3)cc1 | 5 | 1 | 27 | 146* | ? | 110* | 45*
Cc1ccc2nc(C(Cl)(Cl)Cl)nc(N/N=C/c3ccncc3)c2c1 | 1 | -1 | 5 | 93* | 13 | 110* | 15*
O=C(CCN1C(=O)c2ccccc2S1(=O)=O)NCc1ccccc1Cl | -2 | -1 | 5 | / | 11 | / | /
O=C(Cc1c[nH]c2ccccc12)Nc1nnc(C2CC2)s1 | -4 | -1 | -3 | 91* | -6 | 90* | 20*
CC1(O)c2ccccc2C(=O)N1Cc1ccccc1 (stereo unspecified) | 1 | -1 | 1 | -3 | 13 | / | /
Fc1cccc2sc(Nc3nnc(-c4ccco4)o3)nc12 | 2 | 0 | -1 | 151* | 29 | 121* | 40*
CCOc1ccc(NC(=S)N(CCc2c(C)[nH]c3ccc(C)cc23)Cc2cccnc2)cc1 | -1 | 0 | 6 | 36 | 10 | / | /
Cc1cccc(C(=O)NC2CCN(C(=O)Nc3ccccc3C)CC2)c1 | 0 | 0 | 0 | 7 | -4 | / | /
O=[N+]([O-])c1ccc(-c2cn(-c3ccccc3)c(=S)[nH]2)cc1 | 7 | 0 | 17 | 47* | 30 | / | /
CCn1c2ccccc2c2cc(NC(=O)c3cc(OC)cc(OC)c3)ccc21 | -1 | -3 | -20 | 45 | -31 | / | /
COc1ccc2nnc(-c3ccc(C(F)(F)F)cc3)n2n1 | 2 | 1 | -89* | 81* | -91 | 105* | 18*
COc1cc(Cl)c(C)cc1NC(=O)c1ccccc1NC(=O)CN1CCOCC1 | 0 | -1 | 2 | 101* | 13 | 103* | 92*
SMILES | GAA850 FXN act | DAX1 inh | HSF1 inh | AHR activator | HSF1 activator | AHR act cf | PXR counter
O=C(N/N=C\c1cc2c(cc1Cl)OCO2)c1cccnc1 | -1 | 1 | -2 | 80* | 7 | 79* | 13*
CCOc1ccc(S(=O)(=O)N2CCCCC2)cc1NC(=O)Cc1cccc(C(F)(F)F)c1 | 2 | 0 | / | 1 | / | / | /
CC1CNC(=S)N(c2ccccc2)C1=O (stereo unspecified) | 1 | 1 | / | / | / | / | /
c1ccc(-c2cc3cc4c(cc3cn2)OCO4)cc1 | 2 | 3 | / | 123* | / | 67* | 90*
Cc1ccccc1NC(=O)C(C)N1C(=O)c2ccccc2C1=O (stereo unspecified) | -2 | -1 | -2 | 1 | -6 | / | /
CCOc1ccccc1NC(=O)c1cnc2n(c1=O)CCS2 | 2 | 0 | 3 | 88* | 7 | 65* | 55*
CCCC(C)(C)C(=O)N1CCC1(C)C(=O)NS(=O)(=O)c1ccccc1Cl (stereo unspecified) | 0 | / | / | / | / | / | /
COc1ccc(S(=O)(=O)Nc2nnc(Cc3ccc(OC)c(OC)c3)s2)cc1 | 2 | 0 | 10 | 0 | 17 | / | /
CC(Sc1ncnc2c1cnn2-c1ccccc1)C(=O)NCC1CCCO1 (stereo unspecified) | 0 | -1 | 8 | 26 | -6 | / | /
O=C(CNc1cccc([N+](=O)[O-])c1)N1CCN(S(=O)(=O)c2ccc(Cl)cc2)CC1 | 1 | -1 | / | / | / | / | /
O=[N+]([O-])c1ccc(Cl)cc1CNc1ccc(F)c(F)c1 | 1 | -1 | -5 | 106* | -4 | 80* | 20*
COCCN1Cc2c(sc(C)c2C)N(C(=O)c2ccccc2)C1 | 1 | 2 | 23 | 82* | 42 | 84* | 38*
Cc1[nH]c2ccccc2c1N=Nc1cc(C(=O)O)cc(C(=O)O)c1 | 1 | 1 | -2 | 8 | -2 | / | /
CCCCN1C(=O)C(CC(=O)NCCN2CCOCC2)CC(C(=O)N(C(C)C)C(C)C)=C1C (stereo unspecified) | 0 | 0 | / | / | / | / | /
COc1cccc(CNC(=O)Cc2ccc(OC)c(S(=O)(=O)N3CCOCC3)c2)c1 | 1 | -2 | -3 | -2 | 0 | / | /
CC(=O)c1ccc(NC(=S)Nc2cccc3ccccc23)cc1 | -1 | 0 | -67* | 99* | -72 | 24 | 86*
Cc1cccc(Nc2ncnc3ccc(Br)cc23)c1 | -3 | -1 | -9 | 101* | -18 | 72* | 30*
Cc1noc(C(=O)Nc2ccc3c(c2)OCO3)c1Cl | 2 | 2 | 9 | 125* | 10 | 148* | 26*
CN(C)/C=C/C(=O)/C=C/c1ccc(Cl)cc1 | 4 | 0 | -13 | 2 | -9 | / | /
CC(=O)c1cn(-c2ccc(Cl)cc2)c(=O)n(Cc2ccc(F)cc2)c1=O | 0 | 0 | 1 | 2 | 13 | / | /
O=C(N/N=C/c1cc(Br)c(O)c(Br)c1O)c1ccc2c(c1)OCCO2 | 1 | 0 | -12 | 15 | -1 | / | /
CCn1cnc2cc(NCc3ccc(Br)cc3)ccc21 | / | / | 19 | 107* | 19 | 113* | 46*
